Records with an inconclusive call do not appear. Activity calls are given as the source filed them. Calls come from the whole dose curve; as a rule, active = well fitted cell-killing curve with a large enough effect in the repeat runs; inconclusive = weak or mixed curves; inactive = no such curve, though single readings can be large or run the other way.

This test is described as follows: qHTS assay to identify small molecule antagonists of the androgen receptor (AR) signaling pathway - cell viability counter screen (AID 743033; note: nearly all actives have a fitted effect of over 45% in size). As to conditions: AR-bla HEK293 viability, CellTiter-Glo luminescence, 16 h; series mostly up to 58.5 µM. From the text: National Center for Advancing Translational Sciences [NCATS]
NIH Chemical Genomics Center [NCGC]
U.S. Environmental Protection Agency [EPA]
National Institutes of Environmental Health Sciences [NIEHS]
National Toxicology Program [NTP]
U.S. Food and Drug Administration [FDA]
Androgen receptor (AR), a nuclear hormone receptor, plays a critical role in AR-dependent prostate cancer and other androgen related diseases. Endocrine disrupting chemicals (EDCs) and their interactions with steroid hormone receptors like AR may cause disruption of normal endocrine function as well as interfere with metabolic homeostasis, reproduction, developmental and behavioral functions. To identify the compounds that inhibit AR signaling, GeneBLAzer AR-UAS-bla-GripTite cell line (Invitrogen, Carlsbad, CA, USA) containing a beta-lactamase reporter gene under control of an Upstream Activator Sequence (UAS) stably integrated into HEK293 cells was used to screen the Tox21 10K compound library. The cytotoxicity of the Tox21 compound library against the AR-bla cell line was tested in parallel by measuring the cell viability using CellTiter-Glo assay in the same wells.
Tox21 Assay Protocol Summary:
AR-bla cells were dispensed at 2,000 cells/5 uL of assay medium per well into black wall/clear-bottom 1536-well plates using a Multidrop Combi (ThermoFisher Scientific, Waltham, MA) dispenser. After the assay plates were incubated at a 37C and 5% CO2 for 4 hr, 23 nL of compounds dissolved in DMSO, positive controls or DMSO only was transferred to the assay plate by a Pintool station (Kalypsys, San Diego, CA), followed by addition of 1 uL of agonist (R1881) in culture medium using a Bioraptr Flying Reagent Dispenser (FRD) workstation (Beckman Coulter, Indianapolis, IN, USA). The plates were incubated at a 37C and 5% CO2 for 16 h. After 1 uL of LiveBLAzerTM B/G FRET substrate was added using a Bioraptr FRD, the plates were incubated at room temperature for 2 h and fluorescence intensity was measured by an Envision plate reader (PerkinElmer, Shelton, CT). For cell viability readout that measures cytotoxicity, 4 ul/well of CellTiter-Glo reagent was added into the assay plates using a Bioraptr FRD. After 30 min incubation at room temperature, the luminescence intensity in the plates was measured using a ViewLux (PerkinElmer) plate reader.
(qHTS replaces the single test concentration by a dilution series.)
Take `Nc1ccccc1C(=O)O`: the compound was called inactive.

With `c1ccc(OP(Oc2ccccc2)Oc2ccccc2)cc1`, the compound was classed as inactive. Under `Nc1ccc(Cc2ccc(N)cc2)cc1` stands “inactive”; under `C=CC(N)=O`, “inactive”. The value for `Nc1c(Cl)c(Cl)nc(C(=O)O)c1Cl` was “inactive”. On to `BrCCBr`, for which the call was inactive. For the compound `CCCN(CCC)N=O`, the compound was called inactive. Under `CC(C)OC(=O)Nc1cccc(Cl)c1` stands “inactive”.

Take `COc1ccc2c3c1O[C@H]1[C@@H](O)C=C[C@H]4[C@@H](C2)N(C)CC[C@@]341`: the compound was called inactive.

Regarding `Nc1ccc(Oc2ccc(N)cc2)cc1`, the outcome was inactive. Under `CC(C)NC(=O)N1CC(=O)N(c2cc(Cl)cc(Cl)c2)C1=O` stands “inactive”; under `CON(C)C(=O)Nc1ccc(Cl)c(Cl)c1`, “inactive”. Regarding `CCc1cccc(C)c1N(C(=O)CCl)C(C)COC` (stereo not given), the compound was classed as inactive. The value for `Cc1cccc([N+](=O)[O-])c1` was “inactive”.

Take `O=[N+]([O-])c1ccc([As](=O)(O)O)cc1`: the compound was called inactive. The value for `CCOP(=S)(OCC)Oc1cnc2ccccc2n1` was “inactive”; that for `CCCCCCCCCl` was “inactive”.

With `CN(C)CCO`, the outcome was inactive.

Turning to `c1ccc2c(c1)oc1ccccc12`, the compound was called inactive. The value for `COC(=O)NC(=S)Nc1ccccc1NC(=S)NC(=O)OC` was “inactive”; that for `CN(C)N=O` was “inactive”. On to `CCCCN(CCCC)SN(C)C(=O)Oc1cccc2c1OC(C)(C)C2`, for which the outcome was inactive. The value for `COC(=O)c1ccccc1C(=O)OC` was “inactive”. In the case of `C1CC2OC2CC1C1CO1` (stereo not given), the outcome was inactive. The value for `C=C(C)CCl` was “inactive”. Consider `Cc1ccc(N)cc1N`, for which the outcome was inactive. The value for `CCC12COCN1COC2` was “inactive”; that for `O=S(=O)(c1ccc(O)cc1)c1ccc(O)cc1` was “inactive”; that for `C1CN2CCN1CC2` was “inactive”. As to `C#CC(C)(C)NC(=O)c1cc(Cl)cc(Cl)c1`, the outcome was inactive. Under `CCC[CH2][Sn]([Cl])([Cl])[Cl]` stands “inactive”; under `CC(NC(C)(C)C)C(=O)c1cccc(Cl)c1` (stereo not given), “inactive”; under `c1ccc(-c2ccccc2)cc1`, “inactive”. Under `O=S(=O)(c1ccc(Cl)cc1)c1cc(Cl)c(Cl)cc1Cl` stands “inactive”; under `NCC(O)c1ccc(O)cc1` (stereo not given), “inactive”; under `O=c1ccc(=O)[nH][nH]1`, “inactive”. For `CC(C)C1(C)N=C(c2nc3ccccc3cc2C(=O)O)NC1=O` (stereo not given), the compound was called inactive.

Regarding `CCOP(=S)(OCC)SCCSCC`, the outcome was inactive. The value for `C[C@]12CC[C@H]3[C@@H](CC[C@@]45O[C@@H]4C(O)=C(C#N)C[C@]35C)[C@@H]1CC[C@@H]2O` was “inactive”. Consider `CC(C#N)CCC#N` (stereo not given), for which the compound was classed as inactive.

These data come from PubChem BioAssay (Tox21).
